Measurements taken from PubChem BioAssay AID1259418 (Broad Institute, 2018).
Hit rate of the full screen: of about 3,400 compounds, about 840 (25%) were called active. Roughly 11% stayed inconclusive and do not appear here. The list is a sample of the results. Results with a measured potency or affinity are listed apart. A number with no mark means an inactive call.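 Rule for the calls: active = fitted half-maximal concentration of signal decrease at or below twice the sample's top tested concentration; inconclusive = flat curve between -70 and -30 percent, or poor fit; inactive = flat within 30 percent, signal rise, or potency above limit.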

Assay: inhibitors of Toxoplasma growth in IFN-γ-primed HeLa – cell-based, ME49Luc, luciferase, 72 h, dose response (AID 1259418)
Conditions: T. gondii ME49Luc in IFN-y HeLa, active compounds read low, -100% = high-dose IFN-γ control wells

Compound: N#CCSC1=Nc2ccccc2C2=NC(CCC(=O)NCc3ccccc3)C(=O)N12 (stereo not drawn)
- max activity (at 19.5 µM unless noted): 72.9%

Compound: CCOc1ccc(-c2nc(CN3CCN(C(=O)Nc4cc(C)ccc4C)CC3)c(C)o2)cc1
- max activity (at 19.5 µM unless noted): -22.4%

Compound: Cc1nc(OCC(=O)Nc2ccccc2Cl)c2ccccc2n1
- max activity (at 19.5 µM unless noted): 28.8% [at 0.35 µM]

Compound: CCc1nc(OCC(=O)Nc2cc(OC)cc(OC)c2)c2ccccc2n1
- max activity (at 19.5 µM unless noted): 14.7% [at 0.68 µM]

Compound: COc1ccc(-c2nc(Cn3nnc(-c4nc(-c5cccnc5)no4)c3C)c(C)o2)cc1
- max activity (at 19.5 µM unless noted): 6.33% [at 5 µM]

Compound: Cc1nc(OCC(=O)Nc2cccc(C)c2C)c2ccccc2n1
- max activity (at 19.5 µM unless noted): 9.02% [at 0.16 µM]

Compound: Cc1nc(CCNC(=O)[C@H]2CCCN2S(=O)(=O)c2ccc(C)c(C)c2)cs1
- max activity (at 19.5 µM unless noted): 15.2% [at 10 µM]

Compound: Cc1nc(CCNC(=O)[C@H]2CCCN2S(=O)(=O)c2ccc(Cl)cc2)cs1
- max activity (at 19.5 µM unless noted): 23.5% [at 0.16 µM]

Compound: Cc1c(S(=O)(=O)N2CCC[C@@H]2C(=O)NCCc2csc(-c3ccccc3)n2)cnn1C(F)F
- max activity (at 19.5 µM unless noted): 5.67% [at 2.6 µM]

Compound: O=C(NCCc1csc(-c2ccccc2)n1)[C@H]1CCCN1S(=O)(=O)c1cccc(F)c1
- max activity (at 19.5 µM unless noted): -25.4% [at 1.35 µM]

Compound: Cc1ccc(S(=O)(=O)N2CCC[C@@H]2C(=O)NCCc2csc(C)n2)cc1
- max activity (at 19.5 µM unless noted): 7.86% [at 10 µM]

Compound: Cc1nc(CCNC(=O)[C@H]2CCCN2S(=O)(=O)c2ccccc2C)cs1
- max activity (at 19.5 µM unless noted): 12.4% [at 10 µM]

Compound: Cc1nc(CCNC(=O)[C@H]2CCCN2S(=O)(=O)c2ccc(F)cc2)cs1
- max activity (at 19.5 µM unless noted): 18.1% [at 1.35 µM]

Compound: CCc1ccc(S(=O)(=O)N2CCc3nc(-c4cccc(OC)c4)sc3C2)cc1
- max activity (at 19.5 µM unless noted): -5.58% [at 5 µM]

Compound: Cc1cccc(-n2ncc3c(NC4CCCCCCCCCCC4)ncnc32)c1
- max activity (at 19.5 µM unless noted): 22.5% [at 10 µM]

Compound: CCOC(=O)c1cccc(NC(=O)Nc2ccc(-c3nc(-c4ccccc4)co3)cc2)c1
- max activity (at 19.5 µM unless noted): 14.5% [at 0.16 µM]

Compound: COc1ccccc1-c1nc(Cn2nnc(-c3nc(-c4ccc(F)cc4)no3)c2C)c(C)o1
- max activity (at 19.5 µM unless noted): 9.82% [at 0.16 µM]

Compound: CS(=O)(=O)N1CCO[C@@H]2CN(C(=O)Cc3ccccn3)CC[C@H]2C1
- max activity (at 19.5 µM unless noted): -7.92% [at 0.3 µM]

Compound: COc1ccc(-c2nc(Cn3nnc(-c4nc(-c5ccc(OC(C)C)cc5)no4)c3C)c(C)o2)cc1
- max activity (at 19.5 µM unless noted): 11.3% [at 0.35 µM]

Compound: COc1cccc(NC(=O)Nc2ccc(-c3nc(-c4cccc(Br)c4)co3)cc2)c1
- max activity (at 19.5 µM unless noted): 13.3%

Compound: Cc1ccc(C(=O)Nc2c(C(=O)N3CCCC3)[nH]c3ccc(C)cc23)cc1
- max activity (at 19.5 µM unless noted): 49.7% [at 10 µM]

Compound: CCC(C)NC(=O)Cn1c(=O)c(S(=O)(=O)c2ccccc2)cc2cc(C)ccc21 (stereo not drawn)
- max activity (at 19.5 µM unless noted): -4.98% [at 10 µM]

Compound: CC(C)(C)c1ccc(S(=O)(=O)N2CCC[C@@H]2C(=O)NCCc2csc(-c3ccccc3)n2)cc1
- max activity (at 19.5 µM unless noted): -14.7% [at 0.16 µM]

Compound: Cc1cc(C)cc(C(=O)N2CCC[C@@H]2C(=O)NCCc2csc(-c3ccccc3)n2)c1
- max activity (at 19.5 µM unless noted): -12.7%

Compound: Cc1cc(C)c(S(=O)(=O)N2CCC[C@@H]2C(=O)NCCc2csc(-c3ccccc3)n2)cc1C
- max activity (at 19.5 µM unless noted): -22.5%

Compound: Cc1nc(CCNC(=O)[C@H]2CCCN2S(=O)(=O)c2ccc(Cl)s2)cs1
- max activity (at 19.5 µM unless noted): 12.6% [at 0.16 µM]

Compound: O=C(NCCc1csc(-c2ccccc2)n1)[C@H]1CCCN1S(=O)(=O)c1cccc(Cl)c1
- max activity (at 19.5 µM unless noted): -25.7%

Compound: CCc1ccc(S(=O)(=O)N2CCC[C@@H]2C(=O)NCCc2csc(C)n2)cc1
- max activity (at 19.5 µM unless noted): -9.49% [at 0.35 µM]

Compound: COc1ccc(CNC(=O)Nc2ccc(-c3nc(-c4ccc(C)cc4C)co3)cc2)cc1
- max activity (at 19.5 µM unless noted): 20.3% [at 1.35 µM]

Compound: Cc1oc(-c2ccccc2)nc1CSc1nc2c(c(=O)[nH]1)CN(Cc1ccc(F)cc1)CC2
- max activity (at 19.5 µM unless noted): 22.6% [at 0.35 µM]

Compound: Cc1ccc(-c2coc(-c3ccc(NC(=O)C4CCCCC4)cc3)n2)cc1
- max activity (at 19.5 µM unless noted): 55.5%

Compound: Cc1ccc(-c2coc(-c3ccc(NC(=O)c4cccc(C)c4)cc3)n2)cc1
- max activity (at 19.5 µM unless noted): 70.3% [at 10 µM]

Compound: Cc1ccc(-c2nc(Cn3nnc(-c4nc(-c5ccccc5Br)no4)c3C)c(C)o2)cc1
- max activity (at 19.5 µM unless noted): -6.98% [at 5 µM]

Compound: Cc1ccccc1C(=O)N1CSC[C@@H]1C(=O)NCCc1csc(-c2ccccc2)n1
- max activity (at 19.5 µM unless noted): -16.3%

Compound: COc1ccccc1-c1noc(C2CCCN2C(=O)Cc2c[nH]c3ccccc23)n1 (stereo not drawn)
- max activity (at 19.5 µM unless noted): -7.96% [at 0.35 µM]

Compound: COc1ccccc1-c1noc(C2CCCN2C(=O)c2ccc3cc[nH]c3c2)n1 (stereo not drawn)
- max activity (at 19.5 µM unless noted): 14.5% [at 10 µM]

Compound: CCn1nccc1C(=O)Nc1ccc2c(c1)CCC(=O)N2C
- max activity (at 19.5 µM unless noted): 24.4%

Compound: COC[C@@H]1CN(CC2CC2)C[C@@]12CCN(CCc1ccccc1)C2
- max activity (at 19.5 µM unless noted): -8.78% [at 2.6 µM]

Compound: CCOC(=O)CSc1nc(NCc2ccc(Cl)cc2)c2ccccc2n1
- max activity (at 19.5 µM unless noted): 29.6%

Compound: CCOC(=O)C1CCN(c2nc(-c3ccc(Cl)cc3)nc3ccccc23)CC1
- max activity (at 19.5 µM unless noted): 17% [at 0.35 µM]

Compound: O=C(Cn1c(=O)c(S(=O)(=O)c2ccccc2)cc2ccccc21)NCc1ccccc1
- max activity (at 19.5 µM unless noted): -8.55% [at 2.6 µM]

Compound: c1ccc(-c2ccc([C@H]3[C@H]4CNC[C@@H]3N4Cc3cc(-c4ccccc4)on3)cc2)cc1
- max activity (at 19.5 µM unless noted): 49.3% [at 10 µM]

Compound: O=C(NC1CCCC1)N1[C@@H]2CNC[C@H]1C2c1ccc(-c2cccnc2)cc1 (stereo partly drawn)
- max activity (at 19.5 µM unless noted): 19.4%

Compound: Cc1ccc2c(c1)cc(S(=O)(=O)c1ccccc1)c(=O)n2CC(=O)NC(C)C
- max activity (at 19.5 µM unless noted): -9.24% [at 0.16 µM]

Compound: O=C(Nc1ccc(-c2nc(-c3cccc(Br)c3)co2)cc1)Nc1ccccc1F
- max activity (at 19.5 µM unless noted): 6.98%

Compound: COc1ccccc1-c1nc(Cn2nnc(-c3nc(-c4cccnc4)no3)c2C)c(C)o1
- max activity (at 19.5 µM unless noted): 10.3% [at 0.16 µM]

Compound: O=C(CC1CCCCC1)N1CCC2(CC1)Nc1ccc(Cl)cc1-n1cccc12
- max activity (at 19.5 µM unless noted): 7.76% [at 0.35 µM]

Compound: Cc1ccc2c(c1C)-n1cccc1C1(CCN(C(=O)C3CCCCC3)CC1)N2
- max activity (at 19.5 µM unless noted): -20.8% [at 0.16 µM]

Compound: Cc1ccc(C(=O)N2CCC3(CC2)Nc2ccc(Cl)cc2-n2cccc23)cc1
- max activity (at 19.5 µM unless noted): 8.29% [at 0.35 µM]

Compound: O=C(c1ccc(Cl)cc1)N1CCC2(CC1)Nc1ccc(Cl)cc1-n1cccc12
- max activity (at 19.5 µM unless noted): -6.42% [at 0.35 µM]

Compound: COc1ccc(CC(=O)N2CCC3(CC2)Nc2ccc(Cl)cc2-n2cccc23)cc1
- max activity (at 19.5 µM unless noted): 5.66% [at 2.6 µM]

Compound: CCC(CC)C(=O)N1CCC2(CC1)Nc1ccc(Cl)cc1-n1cccc12
- max activity (at 19.5 µM unless noted): 9.15% [at 0.68 µM]

Compound: O=C(CC1CCCC1)N1CCC2(CC1)Nc1ccc(Cl)cc1-n1cccc12
- max activity (at 19.5 µM unless noted): -10.7% [at 0.16 µM]

Compound: CC(C)C(=O)N1CCC2(CC1)Nc1ccc(Cl)cc1-n1cccc12
- max activity (at 19.5 µM unless noted): 15.6% [at 0.68 µM]

Compound: CCc1onc(C)c1C1CCCN1Cc1cn(CC)c2ccc(OC)cc12 (stereo not drawn)
- max activity (at 19.5 µM unless noted): -10.8% [at 0.35 µM]

Compound: CSc1cccc(NC(=O)Nc2ccc(-c3nc(-c4ccccc4)co3)cc2)c1
- max activity (at 19.5 µM unless noted): 76%

Compound: Fc1ccc(F)c(CN2[C@@H]3CNC[C@H]2C3c2ccc(-c3ccncc3)cc2)c1 (stereo partly drawn)
- max activity (at 10 µM): 23.7%
- max activity (at 21 µM): 49%

Compound: COc1ccc(CCC(=O)N2CCC3(CC2)Nc2ccc(C)c(C)c2-n2cccc23)cc1
- max activity (at 19.5 µM unless noted): -4.87% [at 0.68 µM]

Compound: O=C(CC1N=C2c3ccccc3N=C(SCc3ccccc3Cl)N2C1=O)NCc1ccc2c(c1)OCO2 (stereo not drawn)
- max activity (at 19.5 µM unless noted): 24.9% [at 0.16 µM]

Compound: CCc1ccc(N2CCC(C(=O)NCCc3c[nH]c4ccc(Cl)cc34)C2=O)cc1 (stereo not drawn)
- max activity (at 19.5 µM unless noted): -15.5% [at 0.16 µM]

Compound: Cc1ccc2[nH]cc(CCNC(=O)C3CCN(c4ccc(Cl)cc4)C3=O)c2c1 (stereo not drawn)
- max activity (at 19.5 µM unless noted): 23.3% [at 10 µM]

Compound: Cc1ccc2c(c1C)-n1cccc1C1(CCN(C(=O)c3ccccc3Cl)CC1)N2
- max activity (at 19.5 µM unless noted): -6.73% [at 0.35 µM]

Compound: CCOc1ccc(C(=O)N2CCC3(CC2)Nc2ccc(Cl)cc2-n2cccc23)cc1
- max activity (at 19.5 µM unless noted): 11.3% [at 0.68 µM]

Compound: CCOc1ccccc1C(=O)N1CCC2(CC1)Nc1cc(OC)ccc1-n1cccc12
- max activity (at 19.5 µM unless noted): 12% [at 2.6 µM]

Compound: Cc1ccccc1C(=O)N1CCC2(CC1)Nc1ccc(Cl)cc1-n1cccc12
- max activity (at 19.5 µM unless noted): -3.44%

Compound: Cc1ccccc1C(=O)N1CCC2(CC1)Nc1ccc(C)c(C)c1-n1cccc12
- max activity (at 19.5 µM unless noted): -10.8% [at 5 µM]

Compound: O=C(c1ccccc1Cl)N1CCC2(CC1)Nc1ccc(Cl)cc1-n1cccc12
- max activity (at 19.5 µM unless noted): 6.15% [at 1.35 µM]

Compound: Cc1ccc(-c2coc(-c3ccc(NC(=O)NCc4ccc(F)cc4)cc3)n2)c(C)c1
- max activity (at 19.5 µM unless noted): -6.17% [at 0.16 µM]

Compound: CN(Cc1ccccn1)C(=O)C1=NOC2(CCN(S(=O)(=O)c3ccc(F)cc3)C2)C1 (stereo not drawn)
- max activity (at 19.5 µM unless noted): 35.3%

Compound: COc1ccc(-c2nc3c(s2)CN(C(=O)Nc2ccc(C)cc2Cl)CC3)cc1OC
- max activity (at 19.5 µM unless noted): -9.18% [at 0.35 µM]

Compound: COc1ccccc1-c1nc(Cn2nnc(-c3nc(-c4cccc(Cl)c4)no3)c2C)c(C)o1
- max activity (at 19.5 µM unless noted): 8.57% [at 0.35 µM]

Compound: NC(=O)C1(N2CCCCC2)CCN(c2ncc(NC(=O)c3ccc(F)cc3)cc2C(=O)O)CC1
- max activity (at 19.5 µM unless noted): -7.63% [at 10 µM]
